The full list was thinned out, with hits kept by preference.
Cycloheximide cs = counter-screen for Shiga toxin inhibitors: cycloheximide protein synthesis inhibition | actives 12% (n = 300,000) | cell reporter, cycloheximide protein synthesis inhibition counterscreen | max response, % | AID 2314; in the data active = max response mostly above about 13%, no sharp cut-off; inactive = mostly below about 14%; note: read at 38.3 µM for the half of the compounds with a filed dose; 0% is about no effect
FBPA Giardia inh = inhibitors of Giardia lamblia fructose-1,6-bisphosphate aldolase. actives 0.71% (n = 290,000). Potency, µM (series often up to 59.6 µM), inactives show top-dose activity, negative = inhibition, hits mostly inhibitors. purified Giardia FBPA; note: potency is the fitted concentration of half-maximal effect; % is set by controls: 0 for no effect and ±100 for the full control effect; nearly all actives have a fitted effect of over 55% in size
Target sequence (A8B2U2 whole entry, looked up): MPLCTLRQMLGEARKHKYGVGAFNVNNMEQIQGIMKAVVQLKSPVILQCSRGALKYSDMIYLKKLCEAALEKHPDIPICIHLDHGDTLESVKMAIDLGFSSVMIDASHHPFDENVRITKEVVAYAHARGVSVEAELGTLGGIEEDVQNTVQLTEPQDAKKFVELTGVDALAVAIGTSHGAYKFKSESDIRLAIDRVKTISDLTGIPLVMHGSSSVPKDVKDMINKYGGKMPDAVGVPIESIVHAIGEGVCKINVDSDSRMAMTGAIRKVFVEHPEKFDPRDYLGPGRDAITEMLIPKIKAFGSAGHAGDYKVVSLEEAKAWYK
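Giardia FBPA (40 nM reagent) was preincubated 10 min at RT with compound (up to 57.5 uM final), then substrate plus GAPDH/TPI/NAD/arsenate coupling system with diaphorase/resazurin was added; resorufin fluorescence (525/598 nm) was read after 20 min.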
RE007 growth inh = less growth of the S. pombe RE007 Vpr strain; S. pombe RE007 Vpr strain, BacTiter-Glo ATP luminescence, 24 h; Potency, µM (series often up to 92.2 µM), without a hit: top-dose activity change, negative = less growth, most hits filed as inhibitors; actives 0.21% (n = 360,000); AID 651644; active = well fitted falling curve with a large enough effect; inconclusive = small, poorly fitted or top-dose-only effect; inactive = no such curve, though single readings can be large or run the other way; note: potency is the fitted concentration of half-maximal effect; % is set by controls: 0 for no effect and ±100 for the full control effect; nearly all actives have a fitted effect of over 50% in size
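Fission yeast RE007 carrying one integrated HIV-1 vpr copy, seeded at OD 0.01 in PMG+AL medium with 23 nL pinned compound. Grown 24 h at 30 degrees; viability read by BacTiter-Glo luminescence after 5 min.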
Tb PYK inh = T. brucei pyruvate kinase inhibition; Q57TT1; TbPYK enzyme, Kinase-Glo Plus ATP luminescence, 45 min; Potency, µM (doses to about 76.8 µM), for inactives: top-dose activity, negative = inhibition, actives largely listed as inhibitors; actives 0.12% (n = 410,000); AID 624173; note: potency is the fitted concentration of half-maximal effect; % is set by controls: 0 for no effect and ±100 for the full control effect; nearly all actives have a fitted effect of over 50% in size
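In this concentration-response screen, enzyme-free wells defined baseline while DMSO plates tracked drift. Each reaction combined TbPYK, substrate, compound and 130 uM ADP for 45 min at room temperature. Kinase-Glo Plus luminescence gave the signal.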
LmPK inh = blocks Leishmania mexicana pyruvate kinase activity. AID 1721. actives 0.37% (n = 290,000). Potency, µM (doses to about 57.5 µM), without a hit: top-dose activity change, negative = inhibition, hits mostly inhibitors. Q27686. purified LmPK, Kinase-Glo ATP luminescence, 1 h; note: potency is the fitted concentration of half-maximal effect; % is set by controls: 0 for no effect and ±100 for the full control effect
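0.1 nM LmPK, 0.5 mM PEP, 0.1 mM ADP; 50 mM imidazole pH 7.2, 7 mM MgCl2, 50 mM KCl; 1 h RT. Kinase-Glo luminescence readout, normalized to no-enzyme (full inhibition) and uninhibited wells.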
Shiga toxin inh = blocks Shiga toxin action in Vero cells. inhibition, % at 38.7 µM. actives 9.2% (n = 290,000). AID 2315. Vero cells, Shiga toxin protein synthesis inhibition reporter; in the data active = inhibition mostly above about 28%, no sharp cut-off; inactive = mostly below about 43%; note: 0% is about no effect
Numbers without * were called inactive; ? = inconclusive; . = no result shown. Unless noted, calls come from the whole dose curve; as a rule, active = well fitted curve in the direction sought with a large enough effect; inconclusive = small, poorly fitted or top-dose-only effect, or another doubt; inactive = no such curve, though single readings can be large; an effect the other way counts as inactive or inconclusive.

SMILES | Cycloheximide cs | FBPA Giardia inh | RE007 growth inh | Tb PYK inh | LmPK inh | Shiga toxin inh
COc1ccc(C(=O)NC(C)c2nc3ccccc3n2C)cc1OC (configuration not stated) | 4 | -11% | 5% | 5% | -1% | 3
CCCCCn1c(=O)[nH]c2cc(C(=O)NCc3ccc(OC)cc3)ccc2c1=O | . | . | . | -4% | . | .
O=c1c2sc3ccccc3c2n(Cc2cccc(F)c2)c(=O)n1CCc1ccccc1 | . | . | . | 0% | . | .
CCNC(=S)NNC(=O)c1cc(-c2cccc(OCC)c2)nc2ccccc12 | 14* | 13% | -15% | -2% | 0% | 51
COc1ccc2nc(C)cc(C(=O)O)c2c1 | -1 | -4% | 3% | 3% | -3% | -2
CCn1c(/C=C/c2ccccc2Cl)nc2ccccc2c1=O | 30* | -5% | 0% | -1% | 4% | 74*
O=C(NNc1ccccc1[N+](=O)[O-])Nc1ccccc1 | 15 | -18% | -3% | 1% | -8% | -5
CC(=O)Nc1ccc(NC(=O)c2cc(-c3ccc(C)cc3O)n[nH]2)cc1 | 3 | 1% | 10% | 10% | 9% | 27
N/C(=N\O)c1ccc(N2CCN(c3ncccc3C(F)(F)F)CC2)nc1 | 39* | 1% | -14% | 4% | 0% | 73*
CC(C)Cn1cc(NC(=O)N2CCN(c3ccc(F)cc3)CC2)c2ccccc2c1=O | . | . | . | -2% | . | .
COc1ccccc1CN(Cc1c(Cl)cccc1Cl)S(=O)(=O)c1ccc(Br)cc1 | . | . | . | -8% | . | .
COc1ccc(NC(=O)Nc2ccccc2C(N)=O)cc1OC | 19 | -1% | 6% | 3% | ? | 9
COc1ccc(-n2ccnc(NCc3cccs3)c2=O)cc1 | . | . | . | -2% | . | .
Cc1ccccc1Cn1nnc(C(=O)Nc2cccc(C)c2C)c1N | 30* | -1% | 0% | -2% | 0% | 30
COc1ccc(CN(C(=O)c2ccc(OCC(C)C)cc2)C2CCS(=O)(=O)C2)cc1 (configuration not stated) | . | . | . | 2% | . | .
Cc1ccc(CC(=O)Nc2nc3ccccc3s2)cc1 | 40* | -1% | 5% | 0% | 0% | 174*
Cn1cccc1-c1nc2ccc(NC(=O)c3ccco3)cc2[nH]1 | 44* | -6% | 0% | 2% | 0% | 56
COc1cc(/C=C(/C#N)C(=O)NC(C)c2ccccc2)cc(OC)c1O (configuration not stated) | -11 | . | -4% | -20% | 3% | -20
Cc1noc(NS(=O)(=O)c2ccc(N/C=C\C(=O)c3cccc4ccccc34)cc2)c1C | 12 | 13% | -7% | -12% | -15% | 40
COc1ccc(NC(=O)Cn2c(SCc3ccc(C)cc3)nc3cccnc32)cc1OC | . | . | . | -6% | . | .
CC(=O)NC/C(C)=N\Nc1ccc([N+](=O)[O-])cc1 | 10 | 0% | -3% | 6% | 5% | 3
O=C(COc1ccc2ccc(=O)oc2c1)c1ccccc1 | 23* | 6% | 2% | -6% | 8% | 31
CCC(COC)NC(=O)CCc1nnc(Cc2cccc(C(F)(F)F)c2)o1 (configuration not stated) | 46* | -1% | -8% | -1% | -3% | 60*
CC(C)N1C(=O)S/C(=C/c2cccnc2)C1=O | 20* | 3% | -14% | 10% | 0% | 6
O=S(=O)(c1cccc(F)c1)N1CCN(S(=O)(=O)c2ccc3c(c2)OCCO3)CC1 | 3 | . | . | . | . | 17
SMILES | Cycloheximide cs | FBPA Giardia inh | RE007 growth inh | Tb PYK inh | LmPK inh | Shiga toxin inh
CC1=NN(c2ccc(C(=O)O)cc2)C(=O)CC1 | 29* | 0% | 15% | -9% | 1% | 44*
C=CCSc1nc2ccccc2n1C(=O)/C=C/c1ccc(OC)c(OC)c1 | 0 | -8% | -4% | -1% | 1% | -9
COc1ccc(-c2ccnc(-c3ccc(O)cc3)n2)cc1 | 24* | 1% | -6% | 1% | 8% | 79
O=C(C[n+]1cc(-c2ccc(Cl)cc2)n2c1CCCCC2)c1ccccc1 | 26* | 0% | -2% | -1% | 3% | 52*
O=C(Nc1cccc([N+](=O)[O-])c1)c1ccn[nH]1 | 60* | -6% | 10% | -2% | -7% | 76*
Cc1c(C(=O)O)cccc1-n1c(C)cc(/C=N/Nc2ccc([N+](=O)[O-])cn2)c1C | 32* | ? | -11% | 8% | -1% | 71*
COc1ccc(-c2nc3cnc(OC)nc3n(-c3ccccc3)c2=O)cc1 | . | 6% | . | . | . | .
C=C(C)CC(C)(C)C | -4 | 2% | . | . | . | 20

From PubChem
